The source of these data is PubChem BioAssay (EPA / NIEHS).

Active and inactive are the calls of the source. Rule for the calls: active = hit-call score of the fitted dose curve at least 0.9, where 1 is the maximum; inactive = score below 0.9.

Test [1] in a line: CEETOX_H295R_CORTIC: CeeTox H295R High-throughput Steroidogenesis Assay for Corticosterone (CORTIC) (AID 2283437).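 Note: corticosterone secreted into medium quantified by mass spectrometry.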 The following applies: actives raise or lower the signal. An outline of the steps:
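Corticosterone secreted into medium is measured by reverse-phase HPLC with tandem MS following liquid-liquid extraction. Cells are forskolin-stimulated (10 uM, 48 h) before 48 h test exposure; activity fitted in both directions against DMSO.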

Test [2] in a line: CEETOX_H295R_DOC: CeeTox H295R High-throughput Steroidogenesis Assay for DOC (AID 2283439). The following applies: actives raise or lower the signal. In outline: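 Readout: 11-deoxycorticosterone in culture medium by reverse-phase C18 HPLC with ESI+ tandem MS after MTBE extraction. Cells: H295R, forskolin-primed (10 uM, 48 h), chemical-treated 48 h; DMSO 0.1% final. Activity fitted bidirectionally versus DMSO.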

Test [3] in a line: CEETOX_H295R_PROG: CeeTox H295R High-throughput Steroidogenesis Assay for Progesterone (PROG) (AID 2283442).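 For AC50: human H295R adrenal cells primed with 10 µM forskolin before dosing.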 Particulars: actives raise or lower the signal. An outline of the steps:
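H295R human adrenal cells were prestimulated with 10 uM forskolin for 48 h, then exposed to test chemical (0.1% DMSO final) for 48 h. Medium progesterone was MTBE-extracted and quantified by HPLC-MS/MS, with bidirectional fitting against DMSO.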

A short description of test [4]: CEETOX_H295R_ESTRADIOL: CeeTox H295R High-throughput Steroidogenesis Assay for Estradiol (AID 2283440).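 Note: estradiol secreted into medium quantified by LC-MS/MS after dansyl derivatisation.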 The following applies: actives raise or lower the signal. In outline:
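H295R adrenocortical cells were prestimulated with 10 uM forskolin for 48 h, then exposed to test chemical in 0.1% DMSO for 48 h. Medium estradiol was extracted with MTBE, dansyl-derivatized and quantified by HPLC-MS/MS; bidirectional fit versus DMSO.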

Test [5] is described as follows: CEETOX_H295R_ESTRONE: CeeTox H295R High-throughput Steroidogenesis Assay for Estrone (AID 2283441).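 Note: estrone secreted into medium measured by LC-MS/MS after dansyl derivatization.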 The following applies: actives raise or lower the signal. An outline of the steps:
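H295R cells prestimulated 48 h with 10 uM forskolin, then exposed 48 h to chemicals in 0.1% DMSO final; estrone in medium extracted with MTBE, dansyl-derivatized, quantified by HPLC-MS/MS; bidirectional fitting versus DMSO, viability by MTT.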

Test [6] is described as follows: CEETOX_H295R_TESTO: CeeTox H295R High-throughput Steroidogenesis Assay for Testosterone (TESTO) (AID 2283457).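 For AC50: cells exposed to chemicals for 48 h before medium collection.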 The following applies: actives raise or lower the signal. In outline:
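H295R human adrenal cells in DMEM/F12 with ITS+ and Nu-Serum, exposed to chemicals for 48 h. Testosterone in medium measured by MTBE extraction, reverse-phase HPLC-MS/MS; bidirectional fit versus DMSO baseline. MTT viability checked in same wells.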

Read-out in test [7]: Tumor necrosis factor receptor superfamily member 6 (Homo sapiens) (UniProt P25445)
Nature of the test: LTEA_HepaRG_FAS: Life Technologies and Expression Analysis (LTEA) Assay for Fas cell surface death receptor (FAS) using HepaRG (AID 2283447). Particulars: mRNA level, 48 h; actives raise or lower the signal. An outline of the steps:
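FAS transcript level was measured by TaqMan qRT-PCR against three housekeeping genes after 48 h chemical exposure. Cells were HepaRG, 0.5% DMSO vehicle, with a top concentration of 100 uM and half-log dilutions over eight points, in duplicate.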

Read-out in test [8]: Fatty acid synthase (Homo sapiens) (UniProt P49327)
Nature of the test: LTEA_HepaRG_FASN: Life Technologies and Expression Analysis (LTEA) Assay for Fatty Acid Synthase (FASN) using HepaRG (AID 2283448). Particulars: mRNA level, 48 h; actives raise or lower the signal. An outline of the steps:
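FASN expression changes, up or down relative to 0.5% DMSO, were measured by qRT-PCR in human HepaRG cells after 48 h treatment with chemicals at eight concentrations (half-log steps from 100 uM).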

Read-out in test [9]: Cyclin D2 (CCND2), CCND2 (gene 894)
Nature of the test: LTEA_HepaRG_CCND2: Life Technologies and Expression Analysis (LTEA) Assay for Cyclin D2 (CCND2) using HepaRG (AID 2283449). Particulars: mRNA level, 48 h; actives raise or lower the signal. An outline of the steps: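 Read-out is CCND2 mRNA level measured by qRT-PCR in human HepaRG liver cells and normalised to three housekeeping genes. Chemicals were applied for 48 h at up to 100 uM, with gain or loss fitted relative to 0.5% DMSO.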

Read-out in test [10]: Cyclin Dependent Kinase Inhibitor 1A (CDKN1A), CDKN1A (gene 1026)
Nature of the test: LTEA_HepaRG_CDKN1A: Life Technologies and Expression Analysis (LTEA) Assay for Cyclin Dependent Kinase Inhibitor 1A (CDKN1A) using HepaRG (AID 2283450). The following applies: mRNA level, 48 h; actives raise or lower the signal. An outline of the steps:
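Differentiated human HepaRG cells, pre-cultured 48 h, were exposed in duplicate for 48 h in serum-free induction medium to eight half-log concentrations up to 100 uM (0.5% DMSO). CDKN1A mRNA was measured by qRT-PCR, normalized to ACTB/GAPDH/POLR2A, bidirectionally fitted versus DMSO.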

Read-out in test [11]: Cyclin D1 (CCND1), CCND1 (gene 595)
Put plainly: LTEA_HepaRG_CCND1: Life Technologies and Expression Analysis (LTEA) Assay for Cyclin D1 (CCND1) using HepaRG (AID 2283451).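 For AC50: TaqMan qRT-PCR transcript level normalised to ACTB GAPDH and POLR2A housekeeping genes.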 The following applies: mRNA level, 48 h; actives raise or lower the signal. In outline: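 Differentiated human HepaRG cells in serum-free induction medium were exposed 48 h to eight half-log concentrations up to 100 uM in 0.5% DMSO; mRNA quantified by TaqMan qRT-PCR, normalized to ACTB, GAPDH, POLR2A, fitted bidirectionally versus DMSO.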

Read-out in test [12]: flavin-containing dimethylaniline monooxygenases 3 (FMO3), FMO3 (gene 2328)
Put plainly: LTEA_HepaRG_FMO3: Life Technologies and Expression Analysis (LTEA) Assay for flavin-containing dimethylaniline monooxygenases 3 (FMO3) using HepaRG (AID 2283453). The following applies: mRNA level, 48 h; actives raise or lower the signal. In outline: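 Differentiated HepaRG cells in serum-free induction medium, exposed 48 h in duplicate to 8 half-log concentrations up to 100 uM in 0.5% DMSO. FMO3 mRNA by qRT-PCR, normalized to ACTB, GAPDH, POLR2A; bidirectional fit vs DMSO.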

Read-out in test [13]: CFLAR gene, CFLAR (gene 8837)
Nature of the test: LTEA_HepaRG_CFLAR: Life Technologies and Expression Analysis (LTEA) Assay for CFLAR gene using HepaRG (AID 2283455). The following applies: mRNA level, 48 h; actives raise or lower the signal. In outline: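 HepaRG, 48 h exposure, 8-pt conc-response (100 uM top, half-log), 0.5% DMSO vehicle, duplicates. CFLAR expression by qRT-PCR; ACTB/GAPDH/POLR2A normalization; gain or loss fit vs DMSO baseline.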

Read-out in test [14]: Forkhead box O1 (FOXO1), FOXO1 (gene 2308)
Nature of the test: LTEA_HepaRG_FOXO1: Life Technologies and Expression Analysis (LTEA) Assay for Forkhead box O1 (FOXO1) using HepaRG (AID 2283456). The following applies: mRNA level, 48 h; actives raise or lower the signal. In outline:
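Readout is FOXO1 transcript level by multiplexed qRT-PCR against three housekeeping genes, curve-fitted in both directions relative to 0.5% DMSO vehicle. Human HepaRG cultures received chemicals for 48 h, up to 100 uM in half-log steps.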

Read-out in test [15]: Forkhead box O3 (FOXO3), FOXO3 (gene 2309)
Nature of the test: LTEA_HepaRG_FOXO3: Life Technologies and Expression Analysis (LTEA) Assay for Forkhead box O3 (FOXO3) using HepaRG (AID 2283459). Particulars: mRNA level, 48 h; actives raise or lower the signal. An outline of the steps:
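HepaRG, 48 h post-dose; 8 conc., half-log from 100 uM, 0.5% DMSO, duplicates; serum-free induction medium. Readout: FOXO3 mRNA, TaqMan qRT-PCR, housekeeping-normalized. Bidirectional curve fit vs DMSO baseline.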

Read-out in test [16]: growth arrest and DNA damage 45 (GADD45B), GADD45B (gene 4616)
Put plainly: LTEA_HepaRG_GADD45B: Life Technologies and Expression Analysis (LTEA) Assay for growth arrest and DNA damage 45 (GADD45B) using HepaRG (AID 2283461). Particulars: mRNA level, 48 h; actives raise or lower the signal. In outline:
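Differentiated HepaRG cells, plated 48 h then switched to serum-free induction medium, were exposed 48 h in duplicate to eight half-log concentrations from 100 uM in 0.5% DMSO; mRNA quantified by qRT-PCR, normalized to ACTB/GAPDH/POLR2A, bidirectional fit versus DMSO.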

Read-out in test [17]: ABC Transporter (ABCC3), ABCC3 (gene 8714)
Put plainly: LTEA_HepaRG_ABCC3: Life Technologies and Expression Analysis (LTEA) Assay for ABC Transporter (ABCC3) using HepaRG (AID 2283462). Particulars: mRNA level, 48 h; actives raise or lower the signal. In outline: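 HepaRG cells in serum-free induction medium were exposed for 48 h in duplicate to 8-point half-log concentrations topping at 100 uM in 0.5% DMSO. ABCC3 mRNA was measured by qRT-PCR normalized to ACTB, GAPDH and POLR2A, with bidirectional fitting versus DMSO.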

Read-out in test [18]: Cytochrome P450 (CYP1A1), CYP1A1 (gene 1543)
Nature of the test: LTEA_HepaRG_CYP1A1: Life Technologies and Expression Analysis (LTEA) Assay for Cytochrome P450 (CYP1A1) using HepaRG (AID 2283454). The following applies: mRNA level, 48 h; actives raise or lower the signal. In outline: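 Differentiated HepaRG cells in serum-free induction medium were exposed in duplicate for 48 h to eight half-log concentrations up to 100 uM in 0.5% DMSO. CYP1A1 mRNA was quantified by TaqMan qRT-PCR, normalized to ACTB, GAPDH and POLR2A.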

Read-out in test [19]: ABC Transporter (ABCB1), ABCB1 (gene 5243)
Nature of the test: LTEA_HepaRG_ABCB1: Life Technologies and Expression Analysis (LTEA) Assay for ABC Transporter (ABCB1) using HepaRG (AID 2283460). The following applies: mRNA level, 48 h; actives raise or lower the signal. An outline of the steps:
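Expression of ABCB1 was quantified by qRT-PCR against three housekeeping genes after human HepaRG cultures received test chemicals for 48 hours. Concentrations spanned eight half-log steps topping at 100 uM in 0.5% DMSO; gain or loss of signal was fitted relative to vehicle.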

Read-out in test [20]: ABC Transporter (ABCB11), ABCB11 (gene 8647)
Nature of the test: LTEA_HepaRG_ABCB11: Life Technologies and Expression Analysis (LTEA) Assay for ABC Transporter (ABCB11) using HepaRG (AID 2283463). Particulars: mRNA level, 48 h; actives raise or lower the signal. An outline of the steps: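 ABCB11 transcript levels are read by Fluidigm TaqMan qRT-PCR after 48 h chemical treatment of human HepaRG cells. Concentrations span 100 uM downward in half-log steps with 0.5% DMSO; gain or loss is fitted against DMSO controls.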

Fatty acid synthase (Homo sapiens), sequence (P49327 whole entry, looked up): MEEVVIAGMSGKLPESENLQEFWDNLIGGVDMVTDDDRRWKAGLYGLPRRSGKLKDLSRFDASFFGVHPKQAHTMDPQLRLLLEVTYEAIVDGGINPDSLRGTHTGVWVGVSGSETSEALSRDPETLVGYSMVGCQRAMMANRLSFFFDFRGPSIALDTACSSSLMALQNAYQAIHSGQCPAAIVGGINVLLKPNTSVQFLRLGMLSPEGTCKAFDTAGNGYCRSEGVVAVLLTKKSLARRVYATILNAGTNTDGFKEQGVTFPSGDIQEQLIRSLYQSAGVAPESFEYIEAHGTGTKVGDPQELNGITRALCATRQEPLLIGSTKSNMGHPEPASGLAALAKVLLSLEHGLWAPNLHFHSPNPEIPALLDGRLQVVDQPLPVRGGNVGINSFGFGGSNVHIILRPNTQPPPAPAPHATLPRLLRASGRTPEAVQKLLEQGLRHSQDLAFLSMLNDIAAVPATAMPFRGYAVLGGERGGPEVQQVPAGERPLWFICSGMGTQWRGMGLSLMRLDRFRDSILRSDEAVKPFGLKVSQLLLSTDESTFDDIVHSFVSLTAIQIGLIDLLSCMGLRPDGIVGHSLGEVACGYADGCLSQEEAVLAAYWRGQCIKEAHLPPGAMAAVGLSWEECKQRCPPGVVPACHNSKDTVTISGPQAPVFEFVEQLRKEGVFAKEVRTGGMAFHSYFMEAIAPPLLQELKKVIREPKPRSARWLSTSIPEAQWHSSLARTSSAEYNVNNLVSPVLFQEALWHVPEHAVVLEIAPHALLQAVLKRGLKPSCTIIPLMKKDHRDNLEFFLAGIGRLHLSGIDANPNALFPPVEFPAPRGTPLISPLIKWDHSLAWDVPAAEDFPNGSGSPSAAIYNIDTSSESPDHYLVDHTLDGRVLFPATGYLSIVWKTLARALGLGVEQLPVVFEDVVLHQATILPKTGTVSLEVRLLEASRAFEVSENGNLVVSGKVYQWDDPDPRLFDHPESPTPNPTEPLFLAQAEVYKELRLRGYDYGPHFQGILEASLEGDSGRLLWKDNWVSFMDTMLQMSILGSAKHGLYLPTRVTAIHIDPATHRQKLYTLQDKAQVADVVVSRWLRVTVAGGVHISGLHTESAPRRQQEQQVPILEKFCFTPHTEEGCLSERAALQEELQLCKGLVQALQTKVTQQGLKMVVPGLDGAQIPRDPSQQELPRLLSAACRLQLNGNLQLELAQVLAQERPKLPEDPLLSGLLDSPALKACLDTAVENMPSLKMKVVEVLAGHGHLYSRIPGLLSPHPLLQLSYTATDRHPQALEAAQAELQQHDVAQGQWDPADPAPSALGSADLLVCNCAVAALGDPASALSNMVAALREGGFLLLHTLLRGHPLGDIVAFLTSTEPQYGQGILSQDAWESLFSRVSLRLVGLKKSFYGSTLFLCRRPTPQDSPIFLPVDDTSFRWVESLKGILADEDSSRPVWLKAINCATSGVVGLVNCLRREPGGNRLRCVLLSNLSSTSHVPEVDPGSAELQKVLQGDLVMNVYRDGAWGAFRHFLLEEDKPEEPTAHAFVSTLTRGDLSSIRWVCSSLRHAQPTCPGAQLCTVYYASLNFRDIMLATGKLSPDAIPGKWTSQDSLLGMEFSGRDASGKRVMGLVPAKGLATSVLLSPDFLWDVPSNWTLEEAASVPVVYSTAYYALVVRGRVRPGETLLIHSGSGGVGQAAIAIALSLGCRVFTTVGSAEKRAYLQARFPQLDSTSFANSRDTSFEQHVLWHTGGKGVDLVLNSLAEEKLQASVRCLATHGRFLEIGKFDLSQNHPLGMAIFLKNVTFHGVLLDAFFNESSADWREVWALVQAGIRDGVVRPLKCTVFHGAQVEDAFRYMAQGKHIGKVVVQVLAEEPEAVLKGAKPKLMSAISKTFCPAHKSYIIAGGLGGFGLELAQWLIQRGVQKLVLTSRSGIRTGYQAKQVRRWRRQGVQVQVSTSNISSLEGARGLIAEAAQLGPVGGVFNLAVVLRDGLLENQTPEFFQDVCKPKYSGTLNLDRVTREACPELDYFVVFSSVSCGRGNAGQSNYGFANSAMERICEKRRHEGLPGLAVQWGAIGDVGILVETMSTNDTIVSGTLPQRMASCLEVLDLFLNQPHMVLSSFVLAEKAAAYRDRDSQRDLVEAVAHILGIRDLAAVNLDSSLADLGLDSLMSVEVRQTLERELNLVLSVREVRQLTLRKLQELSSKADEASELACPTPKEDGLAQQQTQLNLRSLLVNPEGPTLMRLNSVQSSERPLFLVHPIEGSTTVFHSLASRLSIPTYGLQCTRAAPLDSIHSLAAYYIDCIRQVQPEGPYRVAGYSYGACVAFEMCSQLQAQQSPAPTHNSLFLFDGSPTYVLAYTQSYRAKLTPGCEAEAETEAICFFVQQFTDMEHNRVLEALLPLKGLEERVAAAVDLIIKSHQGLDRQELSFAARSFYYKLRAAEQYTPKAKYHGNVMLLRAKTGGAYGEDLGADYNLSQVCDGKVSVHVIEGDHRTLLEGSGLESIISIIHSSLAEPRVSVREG

One may read the AC50 as the midpoint of the concentration-response curve, whichever way the signal moves. On to `CCOP(=S)(OCC)O/N=C(\C#N)c1ccccc1`, for which the AC50 in [1] is 13.8 µM (active); in [2], 40.4 µM (active); in test [3], 50 µM (active).

Regarding `CCOCn1c(-c2ccc(Cl)cc2)c(C#N)c(Br)c1C(F)(F)F`, the call in test [1] and in test [2] was inactive. The AC50 in [4] is 4.19 µM (active); in test [5], 5.33 µM (active); in test [3], 2.1 µM (active).

As for `O=S1OC[C@@H]2[C@H](CO1)[C@]1(Cl)C(Cl)=C(Cl)[C@@]2(Cl)C1(Cl)Cl` (some centres undefined), the outcome in test [1] was inactive. Also, the AC50 in test [2] is 16.3 µM (active); in test [3] it was 8.22 µM (active); in test [6], 50 µM (active).

`Oc1c(Cl)cc(Cl)cc1Cl`: in [3], the AC50 is 50 µM (active). Further, the molecule was classed as inactive in test [7], in [8], in test [9], in [10], in [11] and in [12]. Besides, the call in [13], in test [14], in test [15], in test [16] and in test [17] was inactive.

`Oc1c(Br)cc(Br)cc1Br`: the outcome in test [4] and in test [5] was inactive. The AC50 in test [3] is 41.3 µM (active).

For the molecule `O=[N+]([O-])c1ccc(Nc2ccccc2)cc1`, the molecule was classed as inactive in [1], in test [2], in [4], in test [5] and in test [3].

In the case of `OCCN(CCO)CCO`, the outcome in test [7], in test [8], in [9], in [10], in [11] and in test [12] was inactive. The call in [13], in [14], in test [15], in [19], in test [16] and in test [17] was inactive. In addition, in test [20], the result was inactive. Moreover, in [18], the AC50 was 73.2 µM (active).

As for `OC(Cc1ccccc1Cl)(Cn1[nH]cnc1=S)C1(Cl)CC1` (centres undefined), the molecule was classed as inactive in test [1], in test [2], in test [3] and in [6].

Take `CCCSP(=S)(OCC)Oc1ccc(SC)cc1` (centres undefined): the molecule was classed as inactive in [4] and in test [5]. Besides, in test [3], the AC50 is 6.35 µM (active).

For the molecule `COc1ccc(N)cc1`, the outcome in [1] and in test [2] was inactive. Also, the AC50 in [3] is 16.4 µM (active).

With `CCCCCCCCCCCCc1cccc(S(=O)(=O)O)c1`, the molecule was called inactive in test [7], in test [8], in test [10], in test [12], in test [13] and in test [19]. The result in test [16], in [17] and in [20] was inactive. Moreover, the AC50 in test [11] was 45 µM (active); in test [18] it was 51.6 µM (active); in test [14], 16.1 µM (active); in test [15], 45 µM (active).
